# Measurements as given in PubChem BioAssay (NCI).
# This is part of a sample that, as a whole, favours compounds with a hit. Of some 83,000 tested, about 20% had one in any assay.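 Values shown are percent growth following 48 h exposure of cells in 96-well plates to a single concentration of compound; below 10 was considered active.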 A number with no mark means an inactive call. Activity calls are given as the source filed them.
# What was measured:
# Test in all cases: NCI-60 one-dose screen, 48 h (100 = growth as untreated, 0 = no growth, -100 = all killed)
# Conditions in all cases: 10 µM unless noted
# [1] = tested on: DU-145 prostate
# [2] = tested on: K-562 leukemia
# [3] = tested on: MALME-3M melanoma
# [4] = tested on: MDA-MB-231 breast
# [5] = tested on: RXF 393 renal
# [6] = tested on: SF-268 CNS
# [7] = tested on: SF-295 CNS
# [8] = tested on: SF-539 CNS
# [9] = tested on: UACC-257 melanoma
# [10] = tested on: M14 melanoma
# [11] = tested on: HCT-15 colon
# [12] = tested on: HT29 colon
# [13] = tested on: SNB-75 CNS
# [14] = tested on: SNB-19 CNS
# [15] = tested on: U251 CNS
# [16] = tested on: PC-3 prostate
# [17] = tested on: SK-MEL-5 melanoma
# [18] = tested on: UACC-62 melanoma
# [19] = tested on: LOX IMVI melanoma
# [20] = tested on: SK-MEL-28 melanoma
Compound,growth [1],growth [2],growth [3],growth [4],growth [5],growth [6],growth [7],growth [8],growth [9],growth [10],growth [11],growth [12],growth [13],growth [14],growth [15],growth [16],growth [17],growth [18],growth [19],growth [20]
C=C1C(=O)O[C@H]2[C@H]1CC/C(COC(=O)C(=O)c1cn(C)c3ccc(OC)cc13)=C\CC[C@@]1(C)O[C@@H]21,-79% (active),2.97% (active),-74.8% (active),-58.4% (active),-94.8% (active),-40.6% (active),10.2%,-66.9% (active),-72.1% (active),-77.3% (active),-53.1% (active),-52.7% (active),-76.7% (active),-13.8% (active),-92.5% (active),-59.2% (active),-100% (active),-84.8% (active),-88.5% (active),-65.3% (active)
COc1cc(N=Nc2cc(Cc3ccc(N(C)C)cc3)c(N)cc2N(C)C)c2ncccc2c1,-48.7% (active),-36.8% (active),-17.6% (active),-45.1% (active),-79.7% (active),17.3%,11.8%,-85.8% (active),-33% (active),-15.7% (active),-13.2% (active),-65.4% (active),28.1%,6.94% (active),-54.8% (active),3.89% (active),-13.8% (active),-34% (active),-83.2% (active),15.7%
COc1ccc(C2C(c3nn[nH]n3)=C(N)Oc3c2ccc2ccccc32)cc1 (stereo not given),88%,19.2%,63.7%,31.5%,76.3%,72.1%,77.8%,73.7%,89.8%,58.4%,35%,127%,39.9%,67.3%,73.3%,65.5%,57.5%,45.9%,63.5%,57.4%
Cc1cc(C)c(-c2c(C)cc(C)cc2CBr)c(CBr)c1,94.9%,67.7%,73.5%,97.9%,14.8%,74.2%,84.7%,96.4%,73.9%,72.5%,80.6%,86.3%,92.3%,86.2%,73%,78.4%,77.6%,70.9%,53%,86.9%
CC(=O)O[C@]1(C(C)=O)CCC2C3C[C@H](C)C4=CC(=O)CC[C@]4(C)C3CC[C@@]21C (stereo not given in full),117%,96%,82.8%,71%,119%,108%,95.7%,94.1%,107%,89%,92.3%,87.7%,96%,96.4%,104%,68.4%,81.8%,79.3%,95.7%,108%
COc1cccc(C(=O)NCCNc2cc(-c3cn(-c4ccccc4)nc3-c3cccc(OC)c3)ccn2)c1,64%,32.4%,81%,62.1%,74.2%,68.9%,58.3%,87.3%,46.9%,51.3%,41.8%,22.6%,74.5%,78%,48.4%,25.4%,39.3%,55.1%,62.1%,80.2%
c1ccc2cc3nc4cc5ccccc5cc4nc3cc2c1,110%,95.1%,134%,86.6%,137%,97.7%,134%,108%,98.2%,101%,96.9%,103%,89.3%,97.2%,101%,85%,102%,96.5%,86.1%,96.9%
COC(=O)[C@]12CC[C@@H](C)[C@H](C)[C@@H]1C1=CC[C@@H]3[C@@]4(C)C(C=O)=C[C@@](C)(COC(=O)/C=C/c5ccccc5)[C@@H]4[C@H](O)C[C@@]3(C)[C@]1(C)CC2,-3.76% (active),9.93% (active),-43.2% (active),0.0701% (active),-40.6% (active),14.7%,1.14% (active),-10.7% (active),-43.2% (active),-43% (active),2.39% (active),-22.9% (active),2.38% (active),49.4%,2.16% (active),12%,-64.4% (active),-29.7% (active),-95.5% (active),-12.5% (active)
